Results filed as inconclusive are left out. The source made the active and inactive calls. Unless noted, calls come from the whole dose curve.
Experiments:
[1] = Nuclear factor erythroid 2-related factor 2/antioxidant responsive element (Nrf2/ARE) small molecule agonists: qHTS cell viability counter screen in human keratinocytes (AID 1919968; active = well fitted curve in the direction sought with a large enough effect in the repeat runs; an effect the other way counts as inactive or inconclusive; note: nearly all actives have a fitted effect of over 55% in size)
Summary of the method: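 Seed 1,500 KeratinoSens cells per well, then incubate 5 h at 37 C/5% CO2. Add compounds in DMSO and incubate 23 h. Add CellTiter-Fluor, wait 1 h and read fluorescence.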

[2] = Nuclear factor erythroid 2-related factor 2/antioxidant responsive element (Nrf2/ARE) small molecule agonists: luciferase reporter gene qHTS assay in human keratinocytes (AID 1919969); note: nearly all actives have a fitted effect of over 35% in size
[3] = biological target: Gonadotropin-releasing hormone receptor (Homo sapiens) (UniProt P30968); test: Human gonadotropin-releasing hormone receptor (GnRHR) small molecule agonists, calcium flux assay in GnRHR-HEK293 cells (AID 1920063); note: nearly all actives have a fitted effect of over 35% in size
Gonadotropin-releasing hormone receptor (Homo sapiens), sequence (P30968 whole entry, looked up): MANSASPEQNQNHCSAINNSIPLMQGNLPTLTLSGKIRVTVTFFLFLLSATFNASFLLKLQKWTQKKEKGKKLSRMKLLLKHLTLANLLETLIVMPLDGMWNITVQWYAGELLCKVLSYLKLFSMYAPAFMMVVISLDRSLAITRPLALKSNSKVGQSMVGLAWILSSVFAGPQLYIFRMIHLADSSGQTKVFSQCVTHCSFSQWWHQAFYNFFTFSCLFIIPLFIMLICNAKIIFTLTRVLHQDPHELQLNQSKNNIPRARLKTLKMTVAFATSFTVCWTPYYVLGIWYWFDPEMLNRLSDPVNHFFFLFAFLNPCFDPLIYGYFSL
Summary of the method: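 Cells: HEK293 stably expressing human GnRHR. Steps: overnight (18 h) culture, 1 h calcium dye loading at 37 C, compound addition, kinetic fluorescence read at 480/540 nm. Each compound tested at 15 concentrations in triplicate.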

[4] = biological target: KiSS-1 receptor (Homo sapiens) (UniProt Q969F8); test: Human kisspeptin (KISS1R) small molecule agonists, calcium flux assay in KISS1R-HEK293 cells (AID 1920064; active = well fitted curve in the direction sought with a large enough effect in the repeat runs; an effect the other way counts as inactive or inconclusive)
KiSS-1 receptor (Homo sapiens), sequence (Q969F8 whole entry, looked up): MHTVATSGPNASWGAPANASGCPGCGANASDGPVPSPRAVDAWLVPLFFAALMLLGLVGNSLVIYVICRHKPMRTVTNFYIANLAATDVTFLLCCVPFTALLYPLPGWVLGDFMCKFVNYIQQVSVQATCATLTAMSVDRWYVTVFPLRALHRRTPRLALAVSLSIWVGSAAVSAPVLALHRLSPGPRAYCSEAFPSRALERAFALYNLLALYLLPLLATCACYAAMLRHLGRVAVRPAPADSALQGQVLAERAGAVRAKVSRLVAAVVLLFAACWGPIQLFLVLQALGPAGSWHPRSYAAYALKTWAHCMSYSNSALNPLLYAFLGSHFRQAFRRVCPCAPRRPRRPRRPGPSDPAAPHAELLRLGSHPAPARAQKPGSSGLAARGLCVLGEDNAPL
Summary of the method: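 Cells plated and incubated 18 h; dye added, 1 h at 37 C; compounds in DMSO pinned in; signal read at 480/540 nm every second for 3 min. Each compound tested at 15 concentrations in triplicate.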

[5] = G protein-coupled receptor (GPCR) small molecule agonists, calcium flux assay: HEK293 wild type cell line counter screen (AID 1920065)
Summary of the method: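 Counter-screen of the Tox21 10K library for non-specific calcium release: dye-loaded cells received compounds in DMSO and were monitored by kinetic fluorescence (480/540 nm, 3 min). Fifteen concentrations, run in triplicate.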

[6] = p53 small molecule agonists, cell-based qHTS assay with human liver microsomes (AID 1963577);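 note: p53 response element beta-lactamase reporter cells with liver microsomes plus NADPH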
Summary of the method: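 p53RE-bla cells; 5 h settle, 37 C/5% CO2; cpd + HLM 0.5 mg/mL + NADPH 0.5 mg/mL (final); 16 h 37 C; LiveBLAzer 2 h RT dark; fluorescence readout.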

[7] = p53 small molecule agonists, cell-based qHTS assay with rat liver microsomes (AID 1963578)
Summary of the method: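 Rat liver microsome activation: microsomes 0.5 mg/mL, NADPH 0.5 mg/mL final; p53RE-bla cells, 16 h 37 C; LiveBLAzer readout, 2 h RT dark.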

[8] = p53 small molecule agonists, cell-based qHTS assay with human liver microsomes: qHTS cell viability counter screen (AID 1963579); note: nearly all actives have a fitted effect of over 45% in size
Summary of the method: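 Luminescent CellTiter-Glo read-out, 30 min at room temperature, gauged cytotoxicity in p53RE-bla cells exposed 16 h at 37 C to DMSO-dissolved compounds with metabolic activation by human liver microsomes and NADPH, each 0.5 mg/mL final.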

[9] = p53 small molecule agonists, cell-based qHTS assay with rat liver microsomes: qHTS cell viability counter screen (AID 1963580); note: nearly all actives have a fitted effect of over 45% in size
Summary of the method: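 p53RE-bla HCT-116 cells (4,000/well) rested 5 h at 37 C, then given Tox21 compounds in DMSO with rat liver microsomes (0.5 mg/mL final) plus NADPH (0.5 mg/mL final) for 16 h at 37 C. Viability read by CellTiter-Glo luminescence after 30 min at room temperature.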

[10] = p53 small molecule agonists, cell-based qHTS assay: qHTS cell viability counter screen (AID 1963581); note: nearly all actives have a fitted effect of over 45% in size
Summary of the method: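 Cells: HCT-116 with p53 response element-driven beta-lactamase. Treatment: 16 h, 37 C, compounds in DMSO. Read: CellTiter-Glo luminescence after 30 min RT.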

[11] = p53 small molecule agonists, cell-based qHTS assay (AID 1963582; active = well fitted activation curve with a large enough effect in the signal ratio in the repeat runs, not every such curve was filed as active; the % refers to the signal ratio)
Summary of the method: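 Quantitative HTS in p53RE-bla cells: after a 5 h settling period, compounds delivered in DMSO were left on cells for 16 h at 37 C, and reporter induction was measured as fluorescence following 2 h substrate loading.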

[12] = biological target: 5-hydroxytryptamine receptor 2A (Homo sapiens) (UniProt P28223); test: 5-hydroxytryptamine receptor 2A (HTR2A) small molecule antagonists, cell-based qHTS assay (AID 1963586); note: nearly all actives have a fitted effect of over 45% in size
5-hydroxytryptamine receptor 2A (Homo sapiens), sequence (P28223 whole entry, looked up): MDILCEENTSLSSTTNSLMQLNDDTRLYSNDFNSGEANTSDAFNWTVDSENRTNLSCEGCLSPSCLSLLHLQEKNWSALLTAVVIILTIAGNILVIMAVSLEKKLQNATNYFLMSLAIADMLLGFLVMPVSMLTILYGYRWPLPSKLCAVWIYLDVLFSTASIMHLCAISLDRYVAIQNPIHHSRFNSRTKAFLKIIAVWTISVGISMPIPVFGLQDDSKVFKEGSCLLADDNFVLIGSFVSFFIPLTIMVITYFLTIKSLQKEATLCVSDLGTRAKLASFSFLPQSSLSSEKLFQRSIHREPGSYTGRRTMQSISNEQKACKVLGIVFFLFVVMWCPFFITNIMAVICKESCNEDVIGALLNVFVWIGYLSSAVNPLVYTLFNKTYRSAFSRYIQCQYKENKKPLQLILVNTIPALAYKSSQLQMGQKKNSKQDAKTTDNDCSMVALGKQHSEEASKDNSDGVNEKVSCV
Summary of the method: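 Antagonist-mode intracellular calcium assay: DOI (4 nM) added after 5 min compound pre-incubation at room temperature to dye-loaded HTR2A-CHO cells. Fluorescence followed for 3 min, sampled every second.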

[13] = biological target: 5-hydroxytryptamine receptor 2A (Homo sapiens) (UniProt P28223); test: 5-hydroxytryptamine receptor 2A (HTR2A) small molecule agonists, cell-based qHTS assay (AID 1963587); note: nearly all actives have a fitted effect of over 30% in size
Summary of the method: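 HTR2A-CHO cells, plated 18 h at 37 C/5% CO2, dye-loaded 1 h at 37 C; compounds in DMSO added by pin tool (agonist mode). Intracellular calcium flux read as kinetic fluorescence on FDSS over 2 min at 1 s intervals.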

[14] = biological target: Muscarinic acetylcholine receptor M1 (Homo sapiens) (UniProt P11229); test: Cholinergic receptor muscarinic 1 (CHRM1) small molecule antagonists, cell-based qHTS assay (AID 1963588); note: nearly all actives have a fitted effect of over 40% in size
Muscarinic acetylcholine receptor M1 (Homo sapiens), sequence (P11229 whole entry, looked up): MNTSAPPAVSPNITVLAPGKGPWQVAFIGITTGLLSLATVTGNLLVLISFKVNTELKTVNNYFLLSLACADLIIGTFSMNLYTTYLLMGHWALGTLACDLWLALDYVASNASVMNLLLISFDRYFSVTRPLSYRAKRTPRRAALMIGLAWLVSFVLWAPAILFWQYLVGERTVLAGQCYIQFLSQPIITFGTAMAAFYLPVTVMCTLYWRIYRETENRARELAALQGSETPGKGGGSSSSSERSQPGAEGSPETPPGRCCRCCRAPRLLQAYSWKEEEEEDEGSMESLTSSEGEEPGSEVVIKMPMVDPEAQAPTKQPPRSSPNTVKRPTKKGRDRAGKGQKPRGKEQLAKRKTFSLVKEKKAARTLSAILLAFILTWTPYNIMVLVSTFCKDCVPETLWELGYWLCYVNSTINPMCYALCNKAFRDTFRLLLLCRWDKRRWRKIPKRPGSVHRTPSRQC
Summary of the method: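 CHRM1-CHO calcium-flux assay, antagonist mode. Cells were seeded 18 h, dye-loaded 1 h at 37 C and given compound for 5 min at RT, then acetylcholine was added at 50nM. FDSS fluorescence was read 3 min; 15 concentrations, three runs.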

[15] = biological target: Muscarinic acetylcholine receptor M1 (Homo sapiens) (UniProt P11229); test: Cholinergic receptor muscarinic 1 (CHRM1) small molecule agonists, cell-based qHTS assay (AID 1963589); note: nearly all actives have a fitted effect of over 35% in size
Summary of the method: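 Agonist-mode qHTS in CHO cells stably carrying human muscarinic M1. Intracellular calcium is tracked by fluorescence every second after compound transfer; each compound runs at 15 concentrations in three independent runs.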

[16] = cAMP Responsive Elements (CRE) small molecule agonists, cell-based qHTS assay (AID 1963590)
Summary of the method: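 Agonist mode qHTS in CRE-bla HEK 293T cells: compounds dosed from DMSO for 3 h at 37 C/5% CO2, followed by LiveBLAzer B/G FRET substrate for 2 h at room temperature.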

[17] = cAMP Responsive Elements (CRE) small molecule antagonists, cell-based qHTS assay (AID 1963591; active = well fitted inhibition curve with a large enough effect in the signal ratio in the repeat runs, not every such curve was filed as active; the % refers to the signal ratio)
Summary of the method: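 Antagonist mode: test compounds are co-incubated with the adenylyl cyclase activator NKH477 (0.25 uM final) on CRE-bla HEK293T cells for 3 h at 37 °C, followed by LiveBLAzer substrate loading.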

[18] = biological target: Beta-2 adrenergic receptor (Homo sapiens) (UniProt P07550); test: Adrenergic beta2 receptor (ADRB2) small molecule antagonists, cell-based qHTS assay (AID 1963592); note: series mostly up to about 92 µM; nearly all actives have a fitted effect of over 50% in size
Beta-2 adrenergic receptor (Homo sapiens), sequence (P07550 whole entry, looked up): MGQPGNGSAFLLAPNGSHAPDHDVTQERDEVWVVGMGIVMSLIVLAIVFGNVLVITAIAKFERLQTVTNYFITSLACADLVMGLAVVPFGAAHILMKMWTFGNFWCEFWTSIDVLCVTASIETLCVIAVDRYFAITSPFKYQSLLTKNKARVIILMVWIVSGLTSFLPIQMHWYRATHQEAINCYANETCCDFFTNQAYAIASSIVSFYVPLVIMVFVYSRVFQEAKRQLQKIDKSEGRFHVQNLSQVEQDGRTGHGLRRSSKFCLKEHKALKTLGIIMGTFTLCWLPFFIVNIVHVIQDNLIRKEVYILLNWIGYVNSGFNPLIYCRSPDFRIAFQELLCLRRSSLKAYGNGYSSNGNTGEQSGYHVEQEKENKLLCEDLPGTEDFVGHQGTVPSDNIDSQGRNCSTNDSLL
Summary of the method: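 Cells (CHO, stable ADRB2 overexpression) incubated 18-20hr at 37C; compounds added from DMSO; agonist mix (1nM isoproterenol, 100uM IBMX, 25uM Ro-20-1724) added; 0.5hr RT; d2-cAMP and anti-cAMP-cryptate added; 1hr RT; 665/615 nm read.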

[19] = biological target: D(2) dopamine receptor (Homo sapiens) (UniProt P14416); test: Dopamine D2 receptor (DRD2) small molecule agonists, cell-based qHTS assay (AID 1963594); note: nearly all actives have a fitted effect of over 35% in size
D(2) dopamine receptor (Homo sapiens), sequence (P14416 whole entry, looked up): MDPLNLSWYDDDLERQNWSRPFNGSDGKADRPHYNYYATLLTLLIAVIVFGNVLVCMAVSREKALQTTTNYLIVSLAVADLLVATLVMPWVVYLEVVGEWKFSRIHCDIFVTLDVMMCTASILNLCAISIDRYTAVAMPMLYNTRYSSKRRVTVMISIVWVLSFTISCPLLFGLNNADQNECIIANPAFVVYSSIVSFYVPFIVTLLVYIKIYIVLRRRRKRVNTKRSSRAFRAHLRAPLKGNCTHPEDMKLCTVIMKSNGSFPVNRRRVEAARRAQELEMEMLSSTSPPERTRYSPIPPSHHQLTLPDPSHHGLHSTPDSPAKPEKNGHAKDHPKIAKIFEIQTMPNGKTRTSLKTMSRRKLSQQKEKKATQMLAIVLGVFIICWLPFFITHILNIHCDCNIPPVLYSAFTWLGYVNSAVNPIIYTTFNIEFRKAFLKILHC
Summary of the method: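 HEK293 cells stably expressing DRD2 were cultured 24 h at 37 C, then given Ro20-1724 (0.1 mM final) and compounds for 10 min at room temperature. NKH477 (200nM) was then added for 30 min. cAMP was read by HTRF.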

[20] = biological target: D(2) dopamine receptor (Homo sapiens) (UniProt P14416); test: Dopamine D2 receptor (DRD2) small molecule antagonists, cell-based qHTS assay (AID 1963595; active = well fitted inhibition curve with a large enough effect in the signal ratio in the repeat runs, with a control signal flat; the % refers to the signal ratio)
Summary of the method: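 HTRF cAMP read-out at 665 and 620 nm emission (340 nm excitation). Antagonist mode: compounds were tested against 12 nM quinpirole in DRD2-HEK293 cells, with 200 nM NKH477 raising cAMP and 0.1 mM Ro20-1724 blocking its breakdown.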
% is set by controls: 0 for no effect and ±100 for the full control effect.

FC1(F)C(F)(F)C(F)(F)C2(F)C(F)(C1(F)F)C(F)(F)C(F)(F)C1(F)C(F)(F)C(F)(F)C(F)(F)C(F)(F)C12F (centres undefined)
inactive: Potency [1] | Potency [2] | Potency [3] | outcome [4] | outcome [5] | Potency [6] | Potency [7] | Potency [8] | Potency [9] | Potency [10] | Potency [11] | Potency [12] | Potency [13] | Potency [14] | Potency [15] | Potency [16] | Potency [17] | Potency [18] | Potency [19] | Potency [20]

OCCC(O)CO (centres undefined)
inactive: Potency [1] | Potency [2] | Potency [3] | outcome [4] | outcome [5] | Potency [6] | Potency [7] | Potency [8] | Potency [9] | Potency [10] | Potency [11] | Potency [12] | Potency [13] | Potency [14] | Potency [15] | Potency [16] | Potency [17] | Potency [18] | Potency [19] | Potency [20]

Cc1cccc(C(=O)O)c1[N+](=O)[O-]
inactive: Potency [1] | Potency [2] | Potency [3] | outcome [4] | outcome [5] | Potency [6] | Potency [7] | Potency [8] | Potency [9] | Potency [10] | Potency [11] | Potency [12] | Potency [13] | Potency [14] | Potency [15] | Potency [16] | Potency [17] | Potency [18] | Potency [19] | Potency [20]

CCOc1ccc2ccccc2c1C(=O)N[C@@H]1C(=O)N2[C@@H]1SC(C)(C)[C@@H]2C(=O)O
inactive: Potency [1] | Potency [2] | Potency [3] | outcome [4] | outcome [5] | Potency [6] | Potency [7] | Potency [8] | Potency [9] | Potency [10] | Potency [11] | Potency [12] | Potency [13] | Potency [14] | Potency [15] | Potency [16] | Potency [17] | Potency [18] | Potency [19] | Potency [20]

CCCCN1C=CN(C)C1
inactive: activity change, negative = cytotoxicity [1] 3.2% [at 19 µM] | activity, positive = activation [2] 5.6% [at 19 µM] | activity change [3] 1.08% [at 11.8 µM, active compounds read high] | activation [4] 2.8% [at 15.8 µM] | activation [5] 0.0752% [at 11.8 µM] | activation [6] -0.103% [at 13.5 µM] | activation [7] 0.456% [at 13.6 µM] | activity change, negative = cytotoxicity [8] -6.5% [at 13.5 µM] | activity change, negative = cytotoxicity [9] 1.05% [at 13.5 µM] | activity change, negative = cytotoxicity [10] -5.52% [at 13.5 µM] | activation [11] -0.772% [at 13.5 µM] | activity, negative = inhibition [12] -10.9% [at 12.7 µM] | activation [13] 7.66% [at 15.9 µM] | activity, negative = inhibition [14] 0.644% [at 12.6 µM] | activation [15] 4.26% [at 15.8 µM] | activation [16] -0.578% [at 19 µM] | activity change, negative = inhibition [17] -0.722% [at 18.9 µM] | activity change, negative = inhibition [18] 3.2% [at 19 µM] | activation [19] 0.42% [at 19 µM]

NC(CS)C(=O)O (centres undefined)
inactive: Potency [1] | Potency [2] | Potency [3] | outcome [4] | outcome [5] | Potency [6] | Potency [7] | Potency [8] | Potency [9] | Potency [10] | Potency [11] | Potency [12] | Potency [13] | Potency [14] | Potency [15] | Potency [16] | Potency [17] | Potency [18] | Potency [19] | Potency [20]

Nc1ccc(C(=O)OCC(O)CO)cc1 (centres undefined)
inactive: Potency [1] | Potency [2] | Potency [3] | outcome [4] | outcome [5] | Potency [6] | Potency [7] | Potency [8] | Potency [9] | Potency [10] | Potency [11] | Potency [12] | Potency [13] | Potency [14] | Potency [15] | Potency [16] | Potency [17] | Potency [18] | Potency [19] | Potency [20]

O=C1CC2(CCCC2)CC(=O)N1
inactive: Potency [1] | Potency [2] | Potency [3] | outcome [4] | outcome [5] | Potency [6] | Potency [7] | Potency [8] | Potency [9] | Potency [10] | Potency [11] | Potency [12] | Potency [13] | Potency [14] | Potency [15] | Potency [16] | Potency [17] | Potency [18] | Potency [19] | Potency [20]

CC(NC(CCc1ccccc1)C(=O)O)C(=O)N1C(=O)N(C)CC1C(=O)O (centres undefined)
inactive: Potency [1] | Potency [2] | Potency [3] | outcome [4] | outcome [5] | Potency [6] | Potency [7] | Potency [8] | Potency [9] | Potency [10] | Potency [11] | Potency [12] | Potency [13] | Potency [14] | Potency [15] | Potency [16] | Potency [17] | Potency [18] | Potency [19] | Potency [20]

ON=C1CCCC1
inactive: Potency [1] | Potency [2] | Potency [3] | outcome [4] | outcome [5] | Potency [6] | Potency [7] | Potency [8] | Potency [9] | Potency [10] | Potency [11] | Potency [12] | Potency [13] | Potency [14] | Potency [15] | Potency [16] | Potency [17] | Potency [18] | Potency [19] | Potency [20]

O=c1[nH]ncc2ccccc12
inactive: Potency [1] | Potency [2] | Potency [3] | outcome [4] | outcome [5] | Potency [6] | Potency [7] | Potency [8] | Potency [9] | Potency [10] | Potency [11] | Potency [12] | Potency [13] | Potency [14] | Potency [15] | Potency [16] | Potency [17] | Potency [18] | Potency [19] | Potency [20]

CCCCCCOC(=O)CCCCC(=O)OCCCCCC
inactive: Potency [1] | Potency [2] | Potency [3] | outcome [4] | outcome [5] | Potency [6] | Potency [7] | Potency [8] | Potency [9] | Potency [10] | Potency [11] | Potency [12] | Potency [13] | Potency [14] | Potency [15] | Potency [16] | Potency [17] | Potency [18] | Potency [19] | Potency [20]

Reference: PubChem BioAssay (Tox21)
